The source of these data is PubChem BioAssay (NCATS).

The target in assay [1] is Cellular tumor antigen p53 (Homo sapiens) (UniProt P04637). Description: Primary qHTS for small molecule compounds that upregulate eGFP-tagged delta133p53alpha (in N-terminal) cells. (AID 2060322).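 Further: series mostly up to about 56 µM; 0% = DMSO vehicle and 100% = reference activator; nearly all actives have a fitted effect of over 75% in size.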 The note with it: NCI-H358 eGFP-delta133p53alpha fluorescence, 24 h; activation: stronger effect = higher value. In a few lines: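 NCI-H358 cells pre-induced 24 h with 10 ng/ml doxycycline to express N-terminal eGFP-delta133p53alpha, then dosed 24 h at 37C without doxycycline; fixed, Hoechst-stained, GFP intensity by laser scanning cytometry, normalized to DMSO (0%) and 57.5 uM 5-azacytidine (100%).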
Chain of Cellular tumor antigen p53 (Homo sapiens) (P04637 whole entry, looked up): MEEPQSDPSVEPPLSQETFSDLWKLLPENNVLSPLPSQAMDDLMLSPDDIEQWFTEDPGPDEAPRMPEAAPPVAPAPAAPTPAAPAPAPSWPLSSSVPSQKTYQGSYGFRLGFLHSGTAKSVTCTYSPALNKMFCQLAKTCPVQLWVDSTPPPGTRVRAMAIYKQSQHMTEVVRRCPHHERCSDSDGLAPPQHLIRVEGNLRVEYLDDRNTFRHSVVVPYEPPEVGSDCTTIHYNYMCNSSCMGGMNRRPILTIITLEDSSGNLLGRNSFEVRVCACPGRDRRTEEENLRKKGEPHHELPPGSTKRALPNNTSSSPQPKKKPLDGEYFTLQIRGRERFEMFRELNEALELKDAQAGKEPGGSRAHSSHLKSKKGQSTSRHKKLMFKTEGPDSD
In general terms: qHTS replaces the single test concentration by a dilution series.

Assay [2] deals with Aldehyde dehydrogenase, mitochondrial (Homo sapiens) (UniProt P05091). Description: qHTS for Inhibitors of the Aldehyde Dehydrogenase Family (ALDH2) Validation screens (AID 2061302; active means well fitted inhibition curve with a large enough effect; title and protocol of this record describe different tests;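 further: plate controls were DMSO vehicle for no effect and maximal DPI positive control response for full effect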).
Assay [3] deals with Retinaldehyde dehydrogenase 3 (Homo sapiens) (UniProt P47895). Description: qHTS for Inhibitors of the Aldehyde Dehydrogenase Family (ALDH1A3) Validation screen (AID 2061312). Further: on the % scale 0 is the no-effect control and ±100 the full control effect; nearly all actives have a fitted effect of over 45% in size.
Assay [4] is described as follows: BET inhibitor-based combinations targeting novel dependencies in MECOM-rearranged (r) AML: MV-4-11 cell line (AID 2202233). Further: nearly all actives have a fitted effect of over 45% in size. Further: potency means the concentration at half of the fitted maximal effect. The method in brief:
(§1)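 Each compound is tested in an 11-point concentration series against 500 seeded cells/well for 48 hr. The luminescent viability signal is normalized to DMSO and blank wells, then reduced to AUC and a cell-line-centred Z-AUC.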

Assay [5] in a line: BET inhibitor-based combinations targeting novel dependencies in MECOM-rearranged (r) AML: HNT-34 cell line (AID 2202234). Further: nearly all actives have a fitted effect of over 35% in size. Further: potency means the concentration at half of the fitted maximal effect. The method in brief:
as §1

Assay [6] can be described thus: BET inhibitor-based combinations targeting novel dependencies in MECOM-rearranged (r) AML: UCSD-AML1 cell line (AID 2202235). Further: nearly all actives have a fitted effect of over 40% in size. Further: potency means the concentration at half of the fitted maximal effect. In a few lines:
as §1

Assay [7] in a line: BET inhibitor-based combinations targeting novel dependencies in MECOM-rearranged (r) AML: AML-191 cell line (AID 2202236; further: nearly all actives have a fitted effect of over 35% in size; further: potency means the concentration at half of the fitted maximal effect). In a few lines:
(§2)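 A 48 hr incubation preceded viability reading by CellTiter-Glo, with 15 min room-temperature development. Dose series had 11 points; normalization used DMSO and empty wells; AUC was computed and mean-centered per line as Z-AUC.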

Assay [8] in a line: BET inhibitor-based combinations targeting novel dependencies in MECOM-rearranged (r) AML: AML-194 cell line (AID 2202237; further: nearly all actives have a fitted effect of over 40% in size; further: potency means the concentration at half of the fitted maximal effect). In a few lines:
as §2

The target in assay [9] is Aldehyde dehydrogenase, mitochondrial (Homo sapiens) (UniProt P05091). Briefly: qHTS for Inhibitors of the Aldehyde Dehydrogenase Family (ALDH2) Confirmatory screens (AID 2061303; active means well fitted inhibition curve with a large enough effect; title and protocol of this record describe different tests; further: nearly all actives have a fitted effect of over 45% in size; further: potency means the concentration at half of the fitted maximal effect).
A short description of assay [10]: qHTS for Inhibitors of the Aldehyde Dehydrogenase Family (ALDH1A2, ALDH1A3, ALDH2, ALDH3A1) (AID 2061307). Further: nearly all actives have a fitted effect of over 50% in size.
For assay [11], the target named is Aldehyde dehydrogenase, mitochondrial (Homo sapiens) (UniProt P05091). Description: qHTS for Inhibitors of the Aldehyde Dehydrogenase Family (ALDH2) Primary screen (AID 2061308). Further: nearly all actives have a fitted effect of over 55% in size. Further: potency means the concentration at half of the fitted maximal effect.
Assay [12] has as its target Retinaldehyde dehydrogenase 3 (Homo sapiens) (UniProt P47895). Description: qHTS for Inhibitors of the Aldehyde Dehydrogenase Family (ALDH1A3) Confirmatory screens (AID 2061311). Further: nearly all actives have a fitted effect of over 60% in size. Further: potency means the concentration at half of the fitted maximal effect.
Assay [13] has as its target Retinal dehydrogenase 2 (Homo sapiens) (UniProt O94788). Briefly: qHTS for Inhibitors of the Aldehyde Dehydrogenase Family (ALDH1A2) Confirmation screens (AID 2061314). Further: nearly all actives have a fitted effect of over 65% in size. Further: potency means the concentration at half of the fitted maximal effect.
Assay [14] deals with Retinaldehyde dehydrogenase 3 (Homo sapiens) (UniProt P47895). Briefly: qHTS for Inhibitors of the Aldehyde Dehydrogenase Family (ALDH1A3) Primary screen (AID 2061315).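 Further: plate controls were DMSO vehicle for no effect and reference inhibitor for full effect.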
Assay [15] has as its target Aldehyde dehydrogenase 1A1 (Homo sapiens) (UniProt P00352). Briefly: qHTS for Inhibitors of the Aldehyde Dehydrogenase Family (ALDH1A1) Confirmatory screens (AID 2061316). Further: nearly all actives have a fitted effect of over 65% in size. Further: potency means the concentration at half of the fitted maximal effect.
Assay [16] is described as follows: BET inhibitor-based combinations targeting novel dependencies in MECOM-rearranged (r) AML: SET-2 cell line (AID 2202231). Further: nearly all actives have a fitted effect of over 35% in size. Further: potency means the concentration at half of the fitted maximal effect.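 On viability: plate controls were DMSO treated cells for no effect and wells without cells for full effect.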 The note with it: SET-2 AML cells viability, CellTiter-Glo luminescence, 48 h; viability: stronger effect = lower value, concentration not given here. The method in brief:
as §2
Background: Cellular ATP, detected with luciferase, serves as a proxy for viable cell number.

Assay [17] in a line: BET inhibitor-based combinations targeting novel dependencies in MECOM-rearranged (r) AML: OCI-AML3 cell line (AID 2202232). Further: nearly all actives have a fitted effect of over 35% in size. Further: potency means the concentration at half of the fitted maximal effect. The note with it: Potency: OCI-AML3 viability. In a few lines: as §2

Molecules are shown by their SMILES. “And” between values parts separate entries of the source, which are not always exact repeats. Equal entries are not always repeated. Records with an inconclusive call do not appear. Some structures have more than one record in an assay (separate samples or runs), and their calls can disagree. The source made the active and inactive calls. Unless noted, the call rests on the fitted dose curve; in most records, active means well fitted curve in the direction sought with a large enough effect; inconclusive means small, poorly fitted or top-dose-only effect, or another doubt; inactive means no such curve, though single readings can be large; an effect the other way counts as inactive or inconclusive.

Regarding `NC(=NCc1ccccc1)NC(=O)c1nc(Cl)c(N)nc1N`, the activation in assay [1] was 0.24% (inactive) and 2.72% (inactive). The Potency result in [2], in assay [3] and in assay [6] was “inactive” in each case. The Potency is 5.25 µM (active) in assay [4], 14.8 µM (active) in assay [5], 20.9 µM (active) in assay [7] and 23.5 µM (active) in assay [8].

Consider `O=C(CCN1CCN(C(=O)OCc2cc(Cl)cc(Cl)c2)CC1)c1ccc2[nH]c(=O)oc2c1`, for which the activation in assay [1] is 10.1% (inactive). Further, the Potency in assay [9] was 283 nM (active) and 5.62 µM (active); in assay [10] it was 0.201 µM (active); in assay [11], 0.158 µM (active); in assay [12], 1.42 µM (active); in assay [13], 252 nM (active) and inactive; in assay [15] it was 0.252 µM (active). Moreover, the Potency in [17] is 18.6 µM (active); in assay [4], 26.3 µM (active). For the same compound, the Potency entry in assay [3] and in assay [14] was “inactive” each time. Besides, the viability in assay [16] is 95.2% (inactive).

`CCC(=O)c1cc(-c2ccc(Cl)cc2)n(-c2ccc(S(N)(=O)=O)cc2)c1C`: the activation in [1] was 0.955% (inactive). Further, the Potency result in assay [9], in assay [10], in assay [11], in assay [12], in [3] and in assay [14] was “inactive” in each case. For the same compound, in assay [15], the Potency entry was “inactive”.

In the case of `CN(C)CCCN1c2ccccc2CCc2ccc(Cl)cc21`, the activation in assay [1] is 5.09% (inactive) and -16.2% (inactive). Also, the Potency entry in [2], in assay [3] and in [8] was “inactive” throughout.

Regarding `Clc1ccc(C(c2ccc(Cl)cc2)n2cc[n+](CC(OCc3ccc(Cl)cc3Cl)c3ccc(Cl)cc3Cl)c2)cc1` (configuration not stated), the activation in [1] is 29.4% (inactive). Besides, the Potency entry in assay [2] and in [3] was “inactive” each time. Further, the Potency in [17] was 5.9 µM (active); in assay [4] it was 8.33 µM (active); in assay [5], 9.34 µM (active); in [7], 18.6 µM (active); in assay [8], 26.3 µM (active).

For `COC(=O)[C@@]1(c2ccc(C)cc2)C[C@H]1CN1CCC(O)(c2ccccc2)CC1`, the activation in assay [1] was 0.477% (inactive). Moreover, the Potency entry in assay [9], in [10], in assay [11], in assay [12], in [3] and in assay [13] was “inactive” in each case. In addition, the Potency result in assay [14] and in assay [15] was “inactive” each time.

For the compound `CCCCN(CCCC)CC(O)c1cc(Cl)cc2c1-c1ccc(Cl)cc1/C2=C/c1ccc(Cl)cc1` (configuration not stated), the activation in assay [1] is 22.6% (inactive) and -82.3% (inactive). Also, the Potency entry in assay [2], in assay [3], in assay [17], in [4], in assay [5] and in assay [6] was “inactive” in each case. For the same compound, the Potency result in [7] and in assay [8] was “inactive” each time. Further, the viability in assay [16] is 104% (inactive).

With `CC(C)c1ccc2c(c1)c(SC(C)(C)C)c(CC(C)(C)C(=O)O)n2Cc1ccc(Cl)cc1`, the activation in assay [1] was 10.9% (inactive) and -49% (inactive). Besides, the Potency entry in assay [2], in assay [3] and in [6] was “inactive” each time. Moreover, the Potency in assay [17], in assay [4] and in assay [7] was 20.9 µM (active) each time.

As to `NC(=O)[C@H]1CCS[C@@H]2C[C@]3(CCCN3C(=O)Cc3ccc(NC(=O)COc4ccc(Cl)cc4Cl)cc3)C(=O)N12`, the activation in assay [1] is 19% (inactive). The Potency result in [9], in assay [10], in assay [11], in assay [12], in assay [3] and in [13] was “inactive” each time. The Potency entry in [14] and in assay [15] was “inactive” each time. Moreover, the Potency was 14.8 µM (active) in assay [16]; 9.34 µM (active) in assay [17]; 7.42 µM (active) in assay [4]; 7.42 µM (active) in [6]; 5.25 µM (active) in [7]; 6.61 µM (active) in [8].

For the compound `NC(CO)C(=O)NNCc1ccc(O)c(O)c1O` (configuration not stated), the activation in assay [1] was -10.9% (inactive) and -15.4% (inactive) and 9.06% (inactive). The Potency result in assay [2], in assay [4], in [5], in assay [6] and in assay [8] was “inactive” in each case.

For the compound `Nc1ncnc2c1ncn2[C@@H]1O[C@H](CO)[C@@H](O)[C@H]1O`, the activation in [1] is 6.69% (inactive) and -13% (inactive). Also, the Potency result in assay [2], in [3], in [17], in assay [4], in assay [5] and in assay [6] was “inactive” throughout. Further, the Potency entry in assay [7] and in [8] was “inactive” in each case. Moreover, the viability in assay [16] is 126% (inactive).

`O=c1c(O)c(-c2ccc(O)c(O)c2)oc2cc(O)cc(O)c12`: the activation in assay [1] is -2.54% (inactive) and -9.6% (inactive) and 3.95% (inactive). Besides, the Potency entry in [2], in [17], in [4], in [5], in assay [6] and in [7] was “inactive” each time. In addition, in [16], the viability is 113% (inactive).

As for `CNC[C@H](O)c1cccc(O)c1`, in assay [1], the activation was -9.21% (inactive) and 8.41% (inactive) and -4.95% (inactive). For the same compound, the Potency entry in assay [2], in assay [3], in [17], in [5], in assay [6] and in assay [8] was “inactive” each time. In addition, in assay [16], the viability was 112% (inactive).

For the compound `Cc1onc(-c2c(Cl)cccc2Cl)c1C(=O)N[C@@H]1C(=O)N2[C@@H]1SC(C)(C)[C@@H]2C(=O)O`, the activation in assay [1] was -9.21% (inactive) and 6.21% (inactive). In addition, the Potency entry in assay [9], in assay [10], in [11], in assay [12], in assay [3] and in assay [14] was “inactive” in each case. In addition, the Potency entry in assay [15] was “inactive”.

`CCCCC1CCN(CCCN2C(=O)CCc3ccccc32)CC1`: the activation in assay [1] is -5.25% (inactive). Besides, the Potency entry in assay [9], in assay [10], in [11], in [12], in assay [3] and in assay [13] was “inactive” in each case. The Potency result in assay [14] and in assay [15] was “inactive” in each case.

As for `COc1ccccc1OCC(O)CN1CCN(CC(=O)Nc2c(C)cccc2C)CC1` (configuration not stated), the activation in assay [1] was -19.2% (inactive) and 6.83% (inactive) and -14.1% (inactive). In addition, the Potency result in assay [2], in assay [4], in [5], in assay [7] and in assay [8] was “inactive” throughout. Besides, the viability in assay [16] was 110% (inactive).

Broadly, the viability is a read-out of living cells in per cent, often relative to untreated cells.
